Screens: PubChem BioAssay, several laboratories
Most compounds without a hit are left out; they make up all but 4.6% or so of the library.
SKKanGAS inh = SKKanGAS growth inhibition | S. pyogenes SKKanGAS, kanamycin growth, BacTiter-Glo, 6 h | inhibition, % at 7.5 µM | hit rate 1.3% among 300,000 | AID 1662;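 active = mean replicate score, as percent of positive control median, at least 50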;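 also: strain carries kanamycin resistance gene driven by streptokinase promoter and grows in 40 µg/ml kanamycin; loss of luminescence reflects streptokinase promoter inhibition or plain growth inhibition; 0% = median of DMSO wells and 100% = positive control at its reference dose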
tim23-1 inh = growth inhibitors of tim23-1 mutant yeast; AID 463212; S. cerevisiae tim23-1 growth, BacTiter-Glo luminescence, 24 h; hit rate 1.3% among 330,000; inhibition, % at 20 µM;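 active = growth inhibition of the mutant yeast at or above 50%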;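 also: temperature-sensitive mutant grown at 25 °C; plate controls were DMSO-treated mutant yeast for no effect and medium wells lacking yeast for full effect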
TIM10 inh = TIM10 yeast growth inhibition. inhibition, % at 10 µM. S. cerevisiae TIM10 strain growth, BacTiter-Glo luminescence, 24 h. hit rate 1.4% among 330,000;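 active = inhibition of 40% or more at the single tested concentration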;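 also: wild-type TIM10 isogenic control strain grown at permissive 25 °C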
tim10-1 inh = inhibits growth of tim10-1 mutant yeast. S. cerevisiae tim10-1 ts strain growth, BacTiter-Glo, 24 h. inhibition, % at 20 µM. hit rate 2.2% among 330,000. AID 463190;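 active = inhibition of at least 40%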;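 also: mutant grown at 25 °C; 0% = DMSO wells with yeast and 100% = wells holding no yeast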
NLRP3 yeast inh = inhibitors of NALP3 inflammasome in yeast; inhibition, % at 10 µM; hit rate 0.39% among 330,000; Yeast reconstituted NLRP3/ASC/caspase-1, beta-gal luminescence, 24 h;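 active = inhibition of 50% or more; inactive = inhibition below 50%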;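 also: plate controls were induced DMSO wells for no effect and uninduced yeast grown without galactose for full effect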
tim23-1 confirm = confirmation of tim23-1 mutant yeast growth inhibitors | shares compounds with tim23-1 inh | S. cerevisiae tim23-1 growth, BacTiter-Glo luminescence, 24 h | inhibition, % at 20 µM | hit rate 83% among 4,400 | AID 463218;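 active = inhibition above about 39% in either of two replicate wells at 20 µM, limit read from the data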;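 also: temperature-sensitive tim23-1 mutant grown at 25 °C; 0% = DMSO wells with yeast and 100% = medium wells without yeast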
* marks the source's active call; other numbers are inactive results; . = no result shown.

SMILES	SKKanGAS inh	tim23-1 inh	TIM10 inh	tim10-1 inh	NLRP3 yeast inh	tim23-1 confirm
S=c1[nH]nc(C2CCCCC2)n1/N=C/c1ccccc1	1	67*	23	32	21	40*
Cc1cccc(C2=NN(c3ccccc3)[C@H](CO)[C@H]2c2ccc(F)cc2)c1	.	51*	20	28	.	34
CC(O)C(NC=C1C(=O)OC(C)(C)OC1=O)C(=O)O (centres undefined)	4	9	-11	11	6	.
CN(C)CCCN1C(=O)c2cccc3c(Br)ccc(c23)C1=O	8	62*	28	38	3	71*
CCOC(=O)N1CCN(C(=O)c2ccc3nc(N4CCCCC4)sc3c2)CC1	8	24	11	19	13	.
COc1ccc(C(=O)N/N=C/c2ccc3cccc(O)c3n2)cc1	16	53*	11	-23	21	54*
Cc1csc2nc(O)c(C(=O)NC3CCCCC3C)c(=O)n12 (centres undefined)	20	67*	23	30	-6	44*
CCN(CC(=O)Nc1ccc(OC)cc1)C(=O)c1ccc2c(c1)NC(=O)CS2	.	19	-2	6	10	.
CCC1CCc2sc(C(=O)N(C)CC(=O)Nc3cccc(OC)c3)cc2C1 (centres undefined)	.	51*	12	19	27	41*
O=C(Nc1ccc2oc(Cc3ccc(Cl)cc3)nc2c1)c1cccnc1	9	59*	17	10	14	54*
O=c1c2ccccc2oc2ccc(Oc3ccccc3)cc12	-2	2	-4	6	21	.
CCn1c(N2CCN(S(=O)(=O)c3ccc(OC)cc3)CC2)nc2ccccc21	-8	59*	-12	-12	11	44*
COCCCNC(=O)c1ccccc1Oc1ccccc1	0	3	12	4	3	.
O=C1CN(c2ccc(F)cc2)C(=S)N1c1ccccc1	-4	57*	7	26	20	-16
Cc1cccc(C(=O)Nc2ccc(C(=O)/C=C/c3ccncc3)cc2)c1	2	62*	26	34	23	59*
NS(=O)(=O)c1ccc(N=Nc2c(O)ccc3ccccc23)cc1	-1	17	18	33	15	.
Cc1ccnc(Nc2nc(-c3ccc(O)cc3O)cs2)c1	7	86*	-6	-8	23	77*
Cc1cccc(C(C(=O)NC2CCCCC2)N(C(=O)c2csnn2)C2CC2)c1 (centres undefined)	-8	7	-7	9	23	.
O=C(O)C(O)C(O)c1nc2ccccc2[nH]1 (centres undefined)	2	13	-9	-14	2	.
O=C(CCNS(=O)(=O)c1ccccc1)NNC(=O)c1cccc(Cl)c1	.	-9	-9	-8	1	.
CCn1cnc2cc(NCc3ccc(Br)cc3)ccc21	21	53*	20	19	43	66*
CN(C(=S)NC(=O)c1ccccc1Br)C1CCCCC1	4	50*	28	40	-11	35
O=C(N/N=C/c1cc(Cl)cc(Cl)c1O)c1ccncc1	88*	54*	38	2	17	62*
CCN(CC(=O)Nc1ccc(NC(C)=O)cc1)C(=O)Cc1ccc(Cl)c(Cl)c1	-1	4	-5	3	2	.
COC(=O)[C@H](CCSC)NC(=O)Cn1cnc(C(=O)Nc2ccc(C)c(C)c2)n1	.	26	-13	-2	.	.
SMILES	SKKanGAS inh	tim23-1 inh	TIM10 inh	tim10-1 inh	NLRP3 yeast inh	tim23-1 confirm
COc1ccccc1Cn1nnc2c(=O)[nH]c(C3CCN(C(=O)c4ccc(F)cc4)CC3)nc21	0	5	9	13	7	.
O=C(Nc1nccs1)c1ccc(Br)cc1	-2	56*	-10	-21	36	34
C[C@]12c3[nH]c4ccc(Cl)cc4c3CCN1C(=O)[C@@H](CC(=O)NCCC1=CCCCC1)C[C@@H]2C(=O)N1CCOCC1	.	27	-6	9	.	.
Cc1cccc(-n2c(C)cc(/C=C3\C(=N)N4N=C(CC(C)C)SC4=NC3=O)c2C)c1	25	8	11	9	14	.
CC(C)CC1NC(=O)c2ccc(Cl)cc2-n2c1nc1ccc(Cl)cc1c2=O (centres undefined)	.	12	0	6	3	.
CCN=c1scc(-c2ccc(F)cc2)n1/N=C/c1ccccn1	0	58*	20	-4	2	70*
CCOc1cccc(CNCc2ccc(C(=O)O)cc2)c1	-8	89*	-14	-10	8	18
CCCCn1c(N)c(N(CCOC)C(=O)c2nn(CC)c(=O)c3ccccc23)c(=O)[nH]c1=O	0	-2	-10	6	3	.
Cc1ccccc1C1CC(=O)Oc2cc(O)ccc21 (centres undefined)	.	23	-10	26	.	.
CCN(CC(=O)Nc1ccc(Cl)c(S(=O)(=O)N(C)C)c1)CC(=O)NC(C)C	-15	1	-6	7	1	.
CC1=C(C(=O)OCc2ccc([N+](=O)[O-])cc2)N2C(=O)C(NC(=O)Cc3ccccc3)C2SC1 (centres undefined)	-3	19	3	8	5	.
O=C(NC(=S)Nc1cccc(O)c1)C1CCCCC1	.	51*	35	27	-10	42*
COC(=O)c1c(-c2ccc(S(C)(=O)=O)cc2)sc2ccc(OC)cc12	.	52*	12	19	20	43*
Cc1ccccc1C(=O)Oc1ccc(Sc2ccc(O)cc2)cc1	96*	57*	26	22	21	-14
O=S(=O)(Nc1ccc(-c2csc(-c3ccccc3)n2)cc1)c1ccccc1	46	50*	25	22	-5	39
O=C(CN1CCC(C(=O)c2ccc3c(c2)OCCO3)CC1)Nc1ccccc1F	-2	26	-5	26	5	.
CCOC(=O)c1c(C=O)c(C)n(Cc2ccc(Cl)cc2)c1C	-3	63*	34	30	11	58*
Cc1ccc(NC(=O)c2ccc(Cl)c(NC(=O)c3cccs3)c2)cc1	4	66*	26	18	46	66*
Cc1cccc(NS(=O)(=O)c2ccc(C)c(C(=O)NCC(c3cccs3)N(C)C)c2)c1 (centres undefined)	.	-4	-3	-8	2	.
CCN(CC(=O)Nc1ccc(NC(C)=O)cc1)C(=O)/C=C/c1ccc(C)o1	.	-6	-2	-20	6	.
CCCCCCc1ccc(-c2ncc(N)cn2)cc1	11	53*	4	39	32	41*
CC1CCN(C(=O)CN2c3cccc4cccc(c34)S2(=O)=O)CC1	.	34	6	-23	17	.
CCCCn1c(N)c(N(CC)C(=O)COc2ccc(C#N)cc2)c(=O)[nH]c1=O	.	3	-2	-6	15	.
O=C(NCCc1ccccc1)c1cccc2c1C(=O)N(C1CCCCC1)C2	-1	51*	24	26	12	39
Oc1ccc(Br)cc1Cn1nnc2ccccc21	22	43	-6	-10	23	.
S=C(NCCc1cccc(Cl)c1)NCc1ccccc1	.	56*	30	36	14	34
Cc1nn(CC(=O)NCCCN2CC(C)CC(C)C2)c(=O)c2cccn12 (centres undefined)	8	8	-9	17	13	.
CC(=O)Nc1cccc(NC(=O)C(=O)NCC(c2ccco2)N2CCc3ccccc3C2)c1 (centres undefined)	3	30	27	22	16	.
